Source: paper PMC4336329 (PLoS ONE, 2015)
Screen size: about 310,000 compounds; about 14,000 (4.5%) showed an effect of 50% or more. The effect is printed as a negative number. The sample holds strong results, similar compounds and a random draw of the others, so the mix is not that of the screen.

What follows are compounds tested against human ether-à-go-go-related gene (hERG) potassium channel (human, UniProt Q12809) (assay: primary screen, population patch clamp on CHO cells stably expressing hERG; higher = less effect of the substance).
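Note: peak tail current of the secondary pulse compared with the same well before compound.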

human ether-à-go-go-related gene (hERG) potassium channel, sequence (Q12809 whole entry, looked up): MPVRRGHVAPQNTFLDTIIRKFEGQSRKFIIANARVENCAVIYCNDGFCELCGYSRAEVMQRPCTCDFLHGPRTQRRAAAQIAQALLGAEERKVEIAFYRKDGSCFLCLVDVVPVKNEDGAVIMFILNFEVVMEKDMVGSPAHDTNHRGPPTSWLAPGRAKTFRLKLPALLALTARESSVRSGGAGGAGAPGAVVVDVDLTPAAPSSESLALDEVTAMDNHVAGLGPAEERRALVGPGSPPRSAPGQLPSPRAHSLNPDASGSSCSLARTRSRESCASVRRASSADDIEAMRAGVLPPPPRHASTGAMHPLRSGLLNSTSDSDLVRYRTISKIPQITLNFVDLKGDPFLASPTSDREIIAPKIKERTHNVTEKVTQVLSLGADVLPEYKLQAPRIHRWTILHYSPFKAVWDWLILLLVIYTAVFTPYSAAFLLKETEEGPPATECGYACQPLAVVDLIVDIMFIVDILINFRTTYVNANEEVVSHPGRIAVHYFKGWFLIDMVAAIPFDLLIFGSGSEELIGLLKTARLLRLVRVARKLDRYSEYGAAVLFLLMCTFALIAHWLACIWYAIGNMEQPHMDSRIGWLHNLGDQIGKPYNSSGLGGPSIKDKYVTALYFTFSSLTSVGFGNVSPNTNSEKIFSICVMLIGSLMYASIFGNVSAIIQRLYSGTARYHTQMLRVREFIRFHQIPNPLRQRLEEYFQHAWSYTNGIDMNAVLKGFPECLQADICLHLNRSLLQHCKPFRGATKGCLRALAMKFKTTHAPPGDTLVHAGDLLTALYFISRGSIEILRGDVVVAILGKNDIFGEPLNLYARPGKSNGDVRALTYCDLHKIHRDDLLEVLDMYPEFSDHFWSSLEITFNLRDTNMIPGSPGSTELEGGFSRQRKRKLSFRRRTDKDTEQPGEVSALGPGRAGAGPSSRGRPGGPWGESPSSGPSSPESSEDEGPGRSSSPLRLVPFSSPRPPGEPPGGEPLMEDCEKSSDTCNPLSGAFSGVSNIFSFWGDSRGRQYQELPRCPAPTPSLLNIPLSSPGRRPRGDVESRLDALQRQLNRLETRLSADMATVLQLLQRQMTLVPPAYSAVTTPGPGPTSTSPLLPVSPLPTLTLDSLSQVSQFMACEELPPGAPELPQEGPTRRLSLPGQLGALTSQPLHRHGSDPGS

| Compound | hERG current change (%, negative = inhibition) at 10uM |
| --- | --- |
| Cc1ccn2cc(CCNC(=O)c3ccc(Br)o3)nc2c1 | -57.5% |
| Cc1ccc(OCC(=O)Nc2ccc(S(=O)(=O)N3CCCC3)cc2)cc1 | 15.5% |
| C=CCNC(=S)Nc1ccc(N(C)C)cc1 | -6% |
| O=C(CSC1CN(C(c2ccccc2)c2ccccc2)C1)N/N=C/c1ccccc1 | 1.64% |
| CCOc1ccccc1OCCN1CCC(Cc2ccccc2)CC1.O=C(O)C(=O)O | -67.4% |
| CCCCN(CCCC)CCNC(=O)c1cn(CC)c2ccc(S(=O)(=O)N3CCc4ccccc4C3)cc2c1=O | -78.8% |
| CSc1ccc(S(=O)(=O)N2CCC(C(=O)NC3CC3)CC2)cc1 | -7.17% |
| COc1ccc(CN2C(=O)c3oc4ccccc4c(=O)c3C2c2ccc(O)c(OC)c2)cc1 (stereo not drawn) | 4.88% |
| COc1cc(CN2CCN(S(=O)(=O)c3ccc(F)cc3)CC2)cc(OC)c1OC.O=C(O)C(=O)O | -5.89% |
| O=C(c1ccncc1)N1CCCC(N2CCN(c3ccc(F)cc3)CC2)C1 (stereo not drawn) | -44.6% |
| N#C/C(=C\c1cccnc1)c1nc2ccccc2[nH]1 | -10.4% |
| Cc1ccc(OCC(=O)N(Cc2nnc(-c3ccccc3Cl)o2)C2CC2)cc1C | -44.1% |
| CC(C)NC(=O)c1sc2nc3c(c(-c4cccs4)c2c1N)CN(C)CC3 | -25.8% |
| O=C1CCN(Cc2ccc(O)cc2)CCN1[C@H](CO)Cc1ccccc1 | 2.51% |
| CCOC(=O)c1c(CN2CCCCC2C)oc2ccc(OC)cc12.Cl (stereo not drawn) | -58.9% |
| CNC(=S)N1CCN(c2ccc([N+](=O)[O-])cc2)CC1 | -65.1% |
| CCCOc1ccc2oc(=O)c3c(c2c1)CCCN3C(=O)CN1CCCC(C(=O)OCC)C1 (stereo not drawn) | -65.5% |
| O=C(NCc1ccc2c(c1)CCO2)Nc1cccc(C(F)(F)F)c1 | 12.6% |
| COC(=O)[C@H]1Cc2c([nH]c3ccccc23)[C@H](c2ccccc2)N1 | 5.76% |
| Brc1ccccc1-c1nnc(COc2ncnc3ccccc23)o1 | -8.52% |
| COc1cc(OC)c(C(=O)NC2CCCCCC2)cc1OC | -3.27% |
| CCN(CC)c1ccc(N)cc1S(=O)(=O)Nc1ccc(OC)cc1 | -4.91% |

| Compound | hERG current change (%, negative = inhibition) at 10uM |
| --- | --- |
| CCc1cccc(OCCCCN(CC)CC)c1 | -37.9% |
| COc1cccc(CN(C)CC(=O)NCc2ccccc2Cl)c1 | -5.14% |
| O=C(c1cccc(C(F)(F)F)c1)C1CCCN(Cc2cccn2-c2ccccn2)C1 (stereo not drawn) | -83.5% |
| Cc1ccnc(NS(=O)(=O)c2cccc([N+](=O)[O-])c2)c1 | 0.0315% |
| O=[N+]([O-])c1cc(C(F)(F)F)ccc1Oc1cccnc1[N+](=O)[O-] | -7.06% |
| CCOCCCn1c(=O)c(NC(=O)c2ccc(OCC)cc2)c2n(c1=S)CCCCC2 | -27.8% |
| CCCN1CCN(S(=O)(=O)c2cn(C)nc2C)CC1 | 22% |
| O=C(CCc1nnc(Cc2cccc(C(F)(F)F)c2)o1)NC1CC1 | 32.2% |
| CCOc1ccccc1CNC(=O)C1CCCN(c2nnc(C)c3c(C)n(-c4ccccc4)nc23)C1 (stereo not drawn) | 4.08% |
| Cc1ccc(Nc2c(-c3ccc(N4CCOCC4)cc3)nc3ncccn23)cc1C | 7.71% |
| C=CCN1C(=O)C2C(C(=O)NC3CCCC3)C3C=CC2(O3)C1C(=O)NC1CCCC1 (stereo not drawn) | 19% |
| COC(=O)c1cc(S(=O)(=O)NCC2CCN(Cc3cc(C)ccc3C)CC2)cn1C | -27.5% |
| CN1C(=O)NC(c2ccccc2[N+](=O)[O-])C2=C1CCCC2=O (stereo not drawn) | 10.1% |
| CC(NC(=O)OCc1ccccc1)c1ccccc1 (stereo not drawn) | -22.9% |
| c1ccc(-c2noc(-c3ccc4ccccc4c3)n2)cc1 | 11.9% |
| COC(=O)c1sc2nc(SCC(=O)N(C)c3ccccc3)n(N)c(=O)c2c1C | 27.4% |
| Cc1cc(NC(=O)CCN2CCCCC2)ccc1Br | -72.8% |
| CCOC(=O)c1cnc2ccc(OCC)cc2c1N1CCN(c2ccccc2OC)CC1 | -5.78% |
| COc1cccc(N2CCN(Cc3nc4ccccc4c(=O)[nH]3)CC2)c1 | -18.9% |
| O=C(CN1CCCC1)Nc1c(C(=O)C2CC2)oc2ccccc12 | -9.92% |
| O=C(NCc1cccc(Br)c1)c1cc(-c2ccccc2)nn1CC1CC(c2cccnc2)=NO1 (stereo not drawn) | -62.8% |
| Cc1noc(C)c1C(=O)NCCc1ccc(S(N)(=O)=O)cc1 | -23.7% |

| Compound | hERG current change (%, negative = inhibition) at 10uM |
| --- | --- |
| COC(=O)c1oc2ccc(Br)cc2c1NC(=O)CCN1CCOCC1 | -17.7% |
| CCc1nc2ccc(C(=O)N3CCN(c4ccc(Cl)cc4)CC3)cc2nc1CC | -6.46% |
| CCCCN(C)CCCNC(=O)c1cc(-c2cccnc2)nc2ccccc12 | -60.1% |
| Clc1ccc(-c2nc3cnccn3c2Nc2ccc3c(c2)OCO3)cc1 | -18.4% |
| COc1ccccc1C1CCN(Cc2ccc(Cl)c(Cl)c2)CC1 | 12.3% |
| Cc1ccc(-c2nnc(Nc3ccc4c(c3)nc(C)n4C)c3ccccc23)cc1 | 5.03% |
| COc1ccccc1NC(=O)CSc1nnc(Cc2cccs2)n1C | 5.99% |
| Cc1ccccc1OCCNC(=O)CSc1ccc(C(F)(F)F)cc1[N+](=O)[O-] | 10.6% |
| C=CCOC(=O)c1ccc(-n2cncn2)nc1 | -4.47% |
| CC(OC(=O)c1ccc(NS(=O)(=O)c2cccs2)cc1)C(=O)N(C)C1CCCCC1 (stereo not drawn) | -0.558% |
| CCOc1ccc(N2CC(C(=O)Nc3ccc(F)cc3F)CC2=O)cc1 (stereo not drawn) | -3.45% |
| CCOC(=O)N1CCN(Cc2nc3cc(NC(=O)c4cccs4)ccc3n2CC)CC1 | -55.3% |
| CN(C)CCCn1c(NC(=O)C2CCCCC2)nc2ccccc21 | -27.3% |
| Nc1c(C(=O)O)cnc2nc(N3CCOCC3)nn12 | 21.7% |
| Cc1ccc(C(O)CN2C3=NCCCN3c3ccccc32)cc1.Cl (stereo not drawn) | -67.4% |
| CSCCCN1CC[C@@H](N2CCN(c3ccccc3F)CC2)[C@H](O)C1 | -36.8% |
| O=C(O)[C@@H]1CCCN(S(=O)(=O)c2cccc3cccnc23)C1 | 11.6% |
| CCOc1ccc(Nc2ncnc(N)n2)cc1 | 10.3% |
| COc1ccc(CNC(=O)CN(C)S(=O)(=O)c2ccc(Cl)cc2)cc1 | -20.4% |
| COc1cc(NC(=O)c2c(-c3ccccc3Cl)noc2C)c2ncccc2c1 | 25.5% |
| Cc1ccc2nc(-c3ccc4c(c3)OCCO4)cc(C(=O)O)c2c1 | 4.86% |
| COc1ccc(CCNC(=O)C2CC3Cn4c(nc5ccccc54)C3N2C)cc1 (stereo not drawn) | -8.64% |

| Compound | hERG current change (%, negative = inhibition) at 10uM |
| --- | --- |
| COCCNC(=O)Cn1nc(-c2ccc(C)cc2)ccc1=O | 8.83% |
| O=C(NCc1ccncc1)c1ccc(NS(=O)(=O)c2cccc([N+](=O)[O-])c2)cc1 | 19.2% |
| CN(C)CCCN(C(=O)c1ccc(S(=O)(=O)N2CCc3ccccc3C2)cc1)c1nc2c(F)cc(F)cc2s1.Cl | -15.2% |
| Cc1ccc(C(=O)NNC(=O)COc2ccc(Cl)cc2C)o1 | -57.6% |
| Cc1cc(NCC2CCCO2)n2c(nc3ccccc32)c1C#N (stereo not drawn) | -21.2% |
| Cc1ccc(-c2nc(CSc3nc4ccccc4c(=O)n3C)cs2)cc1 | 9.52% |
| CC(C)(C)C(=O)/C=C(\N)c1ccncc1 | 1.74% |
| COCCNC(=O)CN1C(=O)COc2ccc(Cl)cc21 | 21.8% |
| CN(CC(CC(=O)Nc1nncs1)c1ccccc1)S(=O)(=O)c1ccc(Br)cc1 (stereo not drawn) | -55.4% |
| Cc1cccc(NC(=O)CN2CCN(CC(=O)NCc3ccc(Cl)cc3Cl)CC2)c1C | -18.2% |
| Cn1nc(C(=O)NC2CCCCC2)c2c1-c1ccccc1SC2 | -3.08% |
| c1ccc(-n2nnc3ccccc32)nc1 | 3.7% |
| O=C(NCc1ccccn1)c1ccc(Cl)c(S(=O)(=O)N2CCCCCC2)c1 | -64.5% |
| CCCCn1c(CCCNC(=O)c2ccco2)nc2ccccc21 | -40.5% |
| CCn1cc(CN2CCC(n3nccc3NC(=O)c3ccccc3OC)CC2)cn1 | -71.4% |
| Cc1cc(C)cc(NC(=O)CSc2nnc(-c3ccccc3)n2N)c1 | 6.38% |
| Cc1cc(OCC(O)CN)ccc1Cl (stereo not drawn) | 8.74% |
| Brc1cccc(OCCN2CCc3ccccc3C2)c1.Cl | -5.84% |
| O=C(Nc1nccs1)c1nc[nH]c1C(=O)NCc1ccccc1 | 3.34% |
| CC(=O)N1CCC2(CC1)CC(=O)c1cc(OCC(=O)N3CCN(C)CC3)ccc1O2 | 1.86% |
| Cc1nc(C)n(CCNC(=O)c2ccco2)n1 | 27% |
